# About 83,000 compounds went through this panel and 20% of them were active in at least one assay; those are over-represented in the sample as a whole.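 Treatment: one concentration, 48 hours, 96-well format. Scoring: percent growth, with anything below 10 considered active.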 Values without a mark were called inactive. The source made the active and inactive calls.
# Test system: TK-10 renal
# Experiment: NCI-60 one-dose screen, 48 h (100 = growth as untreated, 0 = no growth, -100 = all killed)
# Conditions: 10 µM unless noted
row,Compound,growth
1,OC(c1ccccc1)(c1ccccc1)c1ccccc1-c1ccccc1,89.8%
2,Clc1ccc(-c2nc(-c3c[nH]c4ncccc34)cs2)cc1,39.7% [100 µM]
3,CC(=O)c1cc(-c2ccccc2N)n(-c2ccc3c(c2)OCO3)c1C,45.6%
4,CC1O[C@@H]2C[C@@](O)([C@H]1O)n1c3ccccc3c3c4c(c5c6ccccc6n2c5c31)C(=O)NC4=O (some centres not stated),79.6%
5,COC(=O)/C(CCC=C(C)C)=C1\[C@@H](OC(C)=O)C[C@@]2(C)[C@H]1CC(=O)[C@H]1[C@@]3(C)CCC(N4CCCC4)[C@@H](C)[C@@H]3CC[C@@]12C (some centres not stated),102%
6,CN(C)c1ccc(/C=C2/C=C(c3ccccc3)OC2=O)cc1,110%
7,COc1cc(-c2nc3occn3c2-c2ccnc(NCCCNS(=O)(=O)c3ccccc3)n2)ccc1F,49.5%
8,O=C(Nc1ccccc1)c1sc(-c2ccccc2)cc1O,118%
9,CCOC(=O)c1c2c(n3c1NCC3)-c1ccccc1C2=O,96.4%
10,C/C(=N\Nc1nc(C)cs1)c1cc2ccccc2o1,134%
11,CCOC(=O)C1=C(c2ccccc2)N=c2s/c(=C/c3ccc(Br)cc3)c(=O)n2C1c1ccc(O)cc1 (configuration not stated),91.7%
12,COc1ccc(C2CC(c3ccc(Nc4nc(Nc5ccc(F)cc5)nc(Nc5ccc(F)cc5)n4)cc3)=NN2C(C)=O)cc1 (configuration not stated),104%
13,c1ccc2cc(Cn3c[n+](Cc4ccc5ccccc5c4)c4ccccc43)ccc2c1,-72% (active)
14,CN1CCN(c2ccc3c(c2)nc(NNC(=O)c2cnccn2)c2cccn23)CC1,44.8%
15,Cc1cc(C)c(-c2c(O)c(Br)c(-c3c(C)cc(C)c(Br)c3C)c(O)c2Br)c(C)c1Br,12%
16,CCCCCCCCCCCCCCCCCCOc1ccccc1CC(=O)NCC[N+]1(C)CCOCC1,7.69% (active)
17,O=C(/C=C/c1cccc(Cl)c1)c1cccc(OCCCCOc2cccc(C(=O)/C=C/c3cccc(Cl)c3)c2)c1,109%
18,Cc1ccc(-c2nc(C#N)c(S(=O)(=O)NCCO)o2)cc1,65.7%
19,NC(=O)c1ccc(NC(=O)c2oc3ccccc3c2-c2cnn(-c3ccccc3)c2)cc1,44.5% [50 µM]
20,O=C(CBr)CN1C(=O)c2ccccc2C1=O,100%

row,Compound,growth
1,CCN(CC)c1ccc(/C=C\c2cc(C)c3cc(C)ccc3n2)cc1,54.8%
2,C=CCN=C(N)SCCCCCCSC(N)=NCC=C,79.6%
3,Clc1nn2c(Cn3cnc4c(NCc5ccccc5)ncnc43)nnc2c2ccccc12,40.5%
4,CCOC(=O)c1ccc2c(c1)c1c(C)c3ccncc3c(C)c1n2C,2.52% (active)
5,CCCCCCCCn1ccc2cc(NC(=O)Cn3cc(CN4CCCCCC4)nn3)ccc21,71.4%
6,N#CC(C#N)N=Nc1ccc(Cl)cc1Cl,90.8%
7,Brc1ccc(-c2cnc3nonc3n2)cc1,96.3%
8,COc1cccc(C(=O)OCC(O)C(=O)NC23CC4CC(CC(C4)C2)C3)c1 (configuration not stated),96.4%
9,O=C(Nc1cccc(NC(=O)C2CCCCC2)c1)c1ccccn1,112%
10,Cc1cc(C)cc(Nc2ccc([N+](=O)[O-])c(NCCN3CCOCC3)n2)c1,65%
11,O=C(Nc1cccnc1Nc1ccc(Cl)cc1)c1cn(Cc2ccc(F)cc2)nn1,96.9%
12,Cn1c(=O)c2c(c3ccccc31)OC(N)=C(C#N)C21C(=O)c2ccccc2C1=O,127%
13,COc1cccc(/C=C2\COc3ccc(O)cc3C2=O)c1,101%
14,CCc1cccc(Sc2cc(C(=O)N3Cc4ccc(OCCN(C)C)cc4C3)ccc2O)c1,63.2%
15,C=C(CN1CC=CCC1)[C@@H]1CC[C@]2(CO)CC[C@]3(C)[C@H](CC[C@@H]4[C@@]5(C)CC[C@H](O)C(C)(C)[C@@H]5CC[C@]43C)[C@@H]12,123%
16,COc1ccc(/C(C)=C(\c2ccc(Cl)cc2)c2ccc(OCCN3CCCC3)cc2)cc1,69.5%
17,CC/C(Cc1ccccc1)=C(\c1ccc(OCCN2CCCCCC2)cc1)c1ccc(OC(=O)NCc2ccccc2)cc1,91.6%
18,N=c1sc(Cc2cc(Cl)ccc2Cl)cn1CC(=O)c1ccccc1,61.3%
19,Cc1cc(C(=O)Nc2cc(Nc3ncccc3-c3ncnc4nc[nH]c34)ccc2F)cc(C(F)(F)F)c1,68%
20,C[C@@H]1O[C@@H](O[C@@H]2C[C@H](c3ccc4c(c3O)C(=O)C3=C(C4=O)[C@@]4(O)C(=O)C[C@](C)(O)C[C@@]4(O)C=C3)O[C@H](C)[C@H]2O)C[C@H](O)[C@@H]1O,101%

# Test system: ACHN renal
# Experiment: as above
# Conditions: 10 µM unless noted
row,Compound,growth
1,OC(c1ccccc1)(c1ccccc1)c1ccccc1-c1ccccc1,99%
2,Clc1ccc(-c2nc(-c3c[nH]c4ncccc34)cs2)cc1,66.9% [100 µM]
3,CC(=O)c1cc(-c2ccccc2N)n(-c2ccc3c(c2)OCO3)c1C,21.2%
4,CC1O[C@@H]2C[C@@](O)([C@H]1O)n1c3ccccc3c3c4c(c5c6ccccc6n2c5c31)C(=O)NC4=O (some centres not stated),19.3%
5,COC(=O)/C(CCC=C(C)C)=C1\[C@@H](OC(C)=O)C[C@@]2(C)[C@H]1CC(=O)[C@H]1[C@@]3(C)CCC(N4CCCC4)[C@@H](C)[C@@H]3CC[C@@]12C (some centres not stated),104%
6,CN(C)c1ccc(/C=C2/C=C(c3ccccc3)OC2=O)cc1,97.1%
7,COc1cc(-c2nc3occn3c2-c2ccnc(NCCCNS(=O)(=O)c3ccccc3)n2)ccc1F,37.3%
8,O=C(Nc1ccccc1)c1sc(-c2ccccc2)cc1O,93.1%
9,CCOC(=O)c1c2c(n3c1NCC3)-c1ccccc1C2=O,97.3%
10,C/C(=N\Nc1nc(C)cs1)c1cc2ccccc2o1,86.6%
11,CCOC(=O)C1=C(c2ccccc2)N=c2s/c(=C/c3ccc(Br)cc3)c(=O)n2C1c1ccc(O)cc1 (configuration not stated),104%
12,COc1ccc(C2CC(c3ccc(Nc4nc(Nc5ccc(F)cc5)nc(Nc5ccc(F)cc5)n4)cc3)=NN2C(C)=O)cc1 (configuration not stated),84.5%
13,c1ccc2cc(Cn3c[n+](Cc4ccc5ccccc5c4)c4ccccc43)ccc2c1,46.2%
14,CN1CCN(c2ccc3c(c2)nc(NNC(=O)c2cnccn2)c2cccn23)CC1,8.28% (active)
15,Cc1cc(C)c(-c2c(O)c(Br)c(-c3c(C)cc(C)c(Br)c3C)c(O)c2Br)c(C)c1Br,14.1%
16,CCCCCCCCCCCCCCCCCCOc1ccccc1CC(=O)NCC[N+]1(C)CCOCC1,84.5%
17,O=C(/C=C/c1cccc(Cl)c1)c1cccc(OCCCCOc2cccc(C(=O)/C=C/c3cccc(Cl)c3)c2)c1,100%
18,Cc1ccc(-c2nc(C#N)c(S(=O)(=O)NCCO)o2)cc1,67.7%
19,O=C(CBr)CN1C(=O)c2ccccc2C1=O,104%

row,Compound,growth
1,CCN(CC)c1ccc(/C=C\c2cc(C)c3cc(C)ccc3n2)cc1,38.8%
2,Clc1nn2c(Cn3cnc4c(NCc5ccccc5)ncnc43)nnc2c2ccccc12,16.8%
3,CCOC(=O)c1ccc2c(c1)c1c(C)c3ccncc3c(C)c1n2C,-22.5% (active)
4,CCCCCCCCn1ccc2cc(NC(=O)Cn3cc(CN4CCCCCC4)nn3)ccc21,-36% (active)
5,N#CC(C#N)N=Nc1ccc(Cl)cc1Cl,58.4%
6,Brc1ccc(-c2cnc3nonc3n2)cc1,76.9%
7,COc1cccc(C(=O)OCC(O)C(=O)NC23CC4CC(CC(C4)C2)C3)c1 (configuration not stated),97.2%
8,O=C(Nc1cccc(NC(=O)C2CCCCC2)c1)c1ccccn1,103%
9,Cc1cc(C)cc(Nc2ccc([N+](=O)[O-])c(NCCN3CCOCC3)n2)c1,30.4%
10,O=C(Nc1cccnc1Nc1ccc(Cl)cc1)c1cn(Cc2ccc(F)cc2)nn1,101%
11,Cn1c(=O)c2c(c3ccccc31)OC(N)=C(C#N)C21C(=O)c2ccccc2C1=O,97%
12,COc1cccc(/C=C2\COc3ccc(O)cc3C2=O)c1,84.7%
13,C=C(CN1CC=CCC1)[C@@H]1CC[C@]2(CO)CC[C@]3(C)[C@H](CC[C@@H]4[C@@]5(C)CC[C@H](O)C(C)(C)[C@@H]5CC[C@]43C)[C@@H]12,114%
14,COc1ccc(/C(C)=C(\c2ccc(Cl)cc2)c2ccc(OCCN3CCCC3)cc2)cc1,60.1%
15,CC/C(Cc1ccccc1)=C(\c1ccc(OCCN2CCCCCC2)cc1)c1ccc(OC(=O)NCc2ccccc2)cc1,95%
16,N=c1sc(Cc2cc(Cl)ccc2Cl)cn1CC(=O)c1ccccc1,37.3%
17,Cc1cc(C(=O)Nc2cc(Nc3ncccc3-c3ncnc4nc[nH]c34)ccc2F)cc(C(F)(F)F)c1,45.1%
18,C[C@@H]1O[C@@H](O[C@@H]2C[C@H](c3ccc4c(c3O)C(=O)C3=C(C4=O)[C@@]4(O)C(=O)C[C@](C)(O)C[C@@]4(O)C=C3)O[C@H](C)[C@H]2O)C[C@H](O)[C@@H]1O,102%
